Hits are enriched below; roughly 6.8% of the tested compounds scored in any of these assays.
Spn DPM-DC inh – blocks S. pneumoniae diphosphomevalonate decarboxylase | purified DPM-DC, PK/LDH coupled NADH fluorescence | calls only at 10 µM | hit rate 0.49% among 65,000;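 active = the 320 compounds with the highest percent inhibition in the single-dose primary screen, excluding strongly autofluorescent ones, cut at about 32% in these data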;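 note: kinetic rate of NADH fluorescence loss reporting ADP formed by the decarboxylase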
Spn PMK inh – inhibitors of Streptococcus pneumoniae phosphomevalonate kinase. purified PMK, PK/LDH-coupled NADH absorbance 340 nm. inhibition, % at 10 µM. hit rate 0.49% among 65,000. AID 539;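 active = top-ranked compounds by inhibition in the single 10 µM screen, taking a fixed number of the strongest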;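 note: 0% = full reaction with DMSO carrier and 100% = background rate without enzyme reaction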
Fluor 339 460 – intrinsic fluorescence of library compounds, ex339/em460 – biochemical, MLSMR library, data from DPM-DC assay, artefact control, profiling panel | compound autofluorescence, ex339/em460 nm, NADH buffer; stronger effect = higher value; 1 = no-compound wells, NADH background | hit rate 5.5% among 65,000 | AID 709 | fluorescence fold increase at 10 µM;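 active = at 10 µM, mean starting fluorescence two-fold or more over control wells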;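 note: signal is the first read of a kinetic run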
Abs 340nm – compounds absorbing at 340 nm. compound absorbance at 340 nm, fold over control. fold change at 10 µM. 65,000 tested, under 10 active. AID 708;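 active = at 10 µM dose, initial 340 nm absorbance at least 2 fold that of control wells; inactive = change under 2 fold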;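 note: initial absorbance extrapolated from kinetic A340 decline of NADH oxidation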
NADH enzymes – inhibitors of enzymes used to reach an NAD/NADH endpoint; IC50, µM (highest dose often 10 µM), for inactives: top-dose inhibition; coupled PK/LDH NADH assays, four targets; AID 774; hit rate 0.02% among 65,000;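 active = single-dose screening hits from any of four coupled enzyme assays that gave an IC50 when retested across doses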;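 note: the DPM-DC format reads NADH fluorescence rather than 340 nm absorbance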
Spn MK inh – inhibitors of Streptococcus pneumoniae mevalonate kinase; inhibition, % at 10 µM; purified MK, PK/LDH-coupled NADH absorbance 340 nm; hit rate 0.48% among 65,000; AID 555;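 active = ranked among the strongest by inhibition in the single 10 µM screen, a fixed top-ranked set picked for dose follow-up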
The depositor's hits bear a star.

N#CC(C#N)=c1ccc2c(c1)NC1(CCCCC1)N=2 was read as Spn DPM-DC inh inactive, Spn PMK inh 13, Fluor 339 460 1.2, Abs 340nm 1.1, NADH enzymes 12% and Spn MK inh 9.
For CCN(CC)CCOc1cc2c(nn1)Oc1ccccc1N2C the results were Spn PMK inh 13, Fluor 339 460 3.8*, Abs 340nm 1.1, NADH enzymes 11% and Spn MK inh 9.
For CCOC(=O)N1CCN(C(c2ccc(F)cc2)c2sc3nc(C)nn3c2O)CC1 (configuration not stated) the results were Spn DPM-DC inh inactive, Spn PMK inh 0, Fluor 339 460 1.1, Abs 340nm 1.1, NADH enzymes 2% and Spn MK inh 5.
Screening CCN(CC)CCCN(Cc1cc2cc(OC)ccc2[nH]c1=O)C(=O)Nc1ccc(F)cc1 returned Spn DPM-DC inh inactive, Spn PMK inh 9, Fluor 339 460 2*, Abs 340nm 1.1, NADH enzymes 9% and Spn MK inh 1.
For Cc1noc(C)c1CSc1nc2sc(C)c(C)c2c(=O)n1C1CCCC1 the results were Spn DPM-DC inh inactive, Spn PMK inh 11, Fluor 339 460 0.97, Abs 340nm 1, NADH enzymes 5% and Spn MK inh 0.
Screening C=CCNc1oc(-c2ccc(OCC)cc2)nc1C#N returned Spn PMK inh 0, Fluor 339 460 2.3*, Abs 340nm 1.1, NADH enzymes 2% and Spn MK inh 3.
Screening O=C(O)c1cccc(N2CCCC2)c1 returned Spn PMK inh 18, Fluor 339 460 5*, Abs 340nm 1, NADH enzymes 12% and Spn MK inh 6.
`CC(=O)Nc1ccc(S(=O)(=O)NC(=O)C23CC4CC(CC(C4)C2)C3)cc1` gave Spn DPM-DC inh inactive, Spn PMK inh 5, Fluor 339 460 1.1, Abs 340nm 1.1, NADH enzymes 3% and Spn MK inh 3.
O=C(c1cc2nc(-c3ccccc3)cc(-c3ccccc3)n2n1)N1CCN(C(=O)c2ccco2)CC1 was read as Spn PMK inh 8, Fluor 339 460 3.7*, Abs 340nm 1.1, NADH enzymes 9% and Spn MK inh 9.
For Cc1nc2ccc(S(=O)(=O)NCC(=O)N3CCC(C)CC3)cc2s1 the results were Spn DPM-DC inh inactive, Spn PMK inh 15, Fluor 339 460 1.1, Abs 340nm 0.99, NADH enzymes 5% and Spn MK inh 0.
CC(C)(C)C(=O)N=C1SC2CS(=O)(=O)CC2N1c1ccc2c(c1)OCO2 (configuration not stated) was read as Spn DPM-DC inh inactive, Spn PMK inh 3, Fluor 339 460 1, Abs 340nm 0.99, NADH enzymes 3% and Spn MK inh 2.
Screening CCOC(=O)C1=CN(C)C=C(C(=O)OCC)C1c1ccsc1 returned Spn PMK inh 4, Fluor 339 460 4.8*, Abs 340nm 1, NADH enzymes 3% and Spn MK inh 2.
`COc1cccc(OCC(=O)Nc2c(C(=O)Nc3ccc(OC)cc3OC)oc3ccccc23)c1` gave Spn PMK inh 13, Fluor 339 460 5*, Abs 340nm 1.1, NADH enzymes 7% and Spn MK inh 0.
Screening CCOc1ccccc1NC(=O)CCN1CCN(S(=O)(=O)c2ccc(Br)cc2)CC1 returned Spn DPM-DC inh inactive, Spn PMK inh 7, Fluor 339 460 0.99, Abs 340nm 0.99, NADH enzymes 2% and Spn MK inh 7.
Screening CCOC(=O)Cc1csc2nc3sc(C)c(C)c3c(=O)n12 returned Spn DPM-DC inh inactive, Spn PMK inh 11, Fluor 339 460 1.6, Abs 340nm 1.2, NADH enzymes 8% and Spn MK inh 6.
Cc1ccc(NC(=O)N2C(=O)C3(OCCO3)c3ccccc32)cc1 was read as Spn DPM-DC inh inactive, Spn PMK inh 9, Fluor 339 460 1.1, Abs 340nm 1, NADH enzymes 4% and Spn MK inh 2.
`COc1cccc(N2CC(O)=C(c3nc4ccccc4c(=O)[nH]3)C2=N)c1` gave Spn PMK inh 21, Fluor 339 460 2.1*, Abs 340nm 1.1, NADH enzymes 12% and Spn MK inh 3.
For Cc1cccc2cc3c(NC(=O)c4ccccn4)nn(C)c3nc12 the results were Spn DPM-DC inh inactive, Spn PMK inh 0, Fluor 339 460 2.1*, Abs 340nm 1, NADH enzymes 7% and Spn MK inh 6.
Screening NC(=O)C1CCN(C(=O)CSc2nc3c(c(-c4ccccc4)n2)CCCC3)CC1 returned Spn DPM-DC inh inactive, Spn PMK inh 11, Fluor 339 460 1.1, Abs 340nm 1, NADH enzymes 8% and Spn MK inh 7.
For COc1ccc(C(F)(F)F)cc1NC(=O)c1nc2nc(C)cc(C(F)F)n2n1 the results were Spn PMK inh 8, Fluor 339 460 3*, Abs 340nm 1, NADH enzymes 3% and Spn MK inh 1.
CCOC(=O)c1sc2nc(-c3ccco3)c3c(c2c1N)CC(C)(C)OC3 was read as Spn DPM-DC inh inactive, Spn PMK inh 0, Fluor 339 460 2, Abs 340nm 1.1, NADH enzymes 11% and Spn MK inh 9.
For CC1(C)Oc2ccc3ccc(=O)oc3c2-c2cn[nH]c21 the results were Spn DPM-DC inh inactive, Spn PMK inh 6, Fluor 339 460 1.4, Abs 340nm 1.1, NADH enzymes 3% and Spn MK inh 0.
Screening COc1ccc2nc(NC(=O)C3CCCN3S(=O)(=O)c3ccc(C)cc3)sc2c1 (configuration not stated) returned Spn DPM-DC inh inactive, Spn PMK inh 16, Fluor 339 460 1.1, Abs 340nm 1, NADH enzymes 8% and Spn MK inh 8.
Fc1ccc(COc2ccc(/C=N/n3cnnc3)cc2)cc1 was read as Spn DPM-DC inh inactive, Spn PMK inh 10, Fluor 339 460 1.2, Abs 340nm 1.1, NADH enzymes 4% and Spn MK inh 3.
Screening Cc1ccc(S(=O)(=O)c2c(N)n(NC(=O)c3ccco3)c3nc4ccccc4nc23)cc1 returned Spn PMK inh 16, Fluor 339 460 3.8*, Abs 340nm 1, NADH enzymes 18% and Spn MK inh 19.
`O=C(OCc1nnc(-c2ccccc2)o1)C1CCN(S(=O)(=O)c2cccs2)CC1` gave Spn DPM-DC inh inactive, Spn PMK inh 15, Fluor 339 460 1.1, Abs 340nm 1, NADH enzymes 5% and Spn MK inh 0.
For COc1ccc(C2CC(c3cccs3)n3nc(N)nc3N2)cc1 (configuration not stated) the results were Spn DPM-DC inh inactive, Spn PMK inh 0, Fluor 339 460 2*, Abs 340nm 0.98, NADH enzymes 1% and Spn MK inh 3.
Cc1nnc(NC(=O)c2ccco2)s1 was read as Spn DPM-DC inh inactive, Spn PMK inh 4, Fluor 339 460 1, Abs 340nm 1, NADH enzymes 2% and Spn MK inh 7.

Screens as filed in PubChem.
